The record followed here is PubChem BioAssay AID2289 (National Center for Advancing Translational Sciences (NCATS), 2010).

Each structure is given as a SMILES string. Screen size: about 340,000 compounds; about 3,300 (0.97%) were called active. Inconclusive results (about 9%) are left out. Calls come from the whole dose curve; as a rule, active = well fitted inhibition curve with a large enough effect; inconclusive = small, poorly fitted or top-dose-only effect, or effect the other way; inactive = flat fitted curve, though single readings scatter. The list shows a part of the results.
Potency is the fitted concentration of half-maximal effect.

The nature of the test: qHTS Assay for Modulators of miRNAs and/or Inhibitors of miR-21. Note: nearly all actives have a fitted effect of over 55% in size. The settings on record: HeLa miR-21-FLuc reporter, luciferase luminescence, 48 h; actives lower the signal. The essentials:
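HeLa miR-21-FLuc reporter line, endogenous miR-21; 2000 cells/well in DMEM/10% FBS; compound titration up to ~40uM final, 48 h, 37 degree Celsius; luciferase detection reagent, 15 min lysis, CCD luminescence.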
Turning to `CCCOc1ccc(/C=N/Nc2ccccc2[N+](=O)[O-])c(O)c1`, the Potency was 0.0656 µM (active).
With `O=[N+]([O-])c1ccccc1N/N=C\c1ccccc1Cl`, the Potency is 0.656 µM (active).
Next, `O=[N+]([O-])c1ccc(N/N=C/c2cccc(O)c2O)cc1`: 6.56 µM (active); `O=[N+]([O-])c1ccccc1N/N=C/c1cccc(O)c1O`: 2.61 µM (active).
Take `O=[N+]([O-])c1ccccc1NC(=S)N/N=C/c1ccc(O)c(O)c1`: the Potency is 1.85 µM (active).
The figure for `COc1ccccc1/C=N\Nc1ccccc1[N+](=O)[O-]` is 1.04 µM (active); for `O=C(CCS(=O)(=O)c1ccccc1)NC12CC3CC(CC(C3)C1)C2` it is 2.07 µM (active); for `O=C(CCCc1ccccc1)NC12CC3CC(CC(C3)C1)C2` it is 1.65 µM (active).
The figure for `Cc1ccc2nc(-c3ccc(N4C(=NC(=O)CCC(=O)O)SC5CS(=O)(=O)CC54)cc3)sc2c1` (stereo not given) is 3.29 µM (active); for `CCCC(=O)N=C1SC2CS(=O)(=O)CC2N1c1ccc(-c2nc3ccc(C)cc3s2)cc1` (stereo not given) it is 2.93 µM (active); for `Nc1nc(-c2cccnc2)nc2sc3c(c12)CCCC3` it is 4.65 µM (active).
On to `NNc1nc(-c2ccccc2)nc2sc3c(c12)CCCC3`, for which the Potency was 0.464 µM (active).
The figure for `NNc1nc(-c2ccccc2Cl)nc2sc3c(c12)CCCC3` is 5.21 µM (active); for `CC1CCN(C(=O)c2ccc(NC(=O)c3nsc4ccccc34)cc2)CC1` it is 1.85 µM (active); for `CC1CCN(C(=O)c2cccc(NC(=O)c3nsc4ccccc34)c2)CC1` it is 7.36 µM (active).
The figure for `CCOC(=O)C1CCCN(C(=O)c2ccc(NC(=O)c3nsc4ccccc34)cc2)C1` (stereo not given) is 3.69 µM (active); for `COC(=O)CCc1sc(Nc2ccccc2)nc1-c1ccc(OC)cc1` it is 16.5 µM (active).
As to `COc1ccc2nc(Nc3nc4cc5c(cc4s3)OCCO5)sc2c1`, the Potency was 13.1 µM (active).
For the compound `COc1ccc2nc(Nc3ccc4c(c3)OCO4)sc2c1`, the Potency is 4.65 µM (active).
Take `COc1ccc(Nc2nc(C)c(-c3ccccc3)s2)cc1`: the Potency was 6.56 µM (active).
On to `COc1ccc(Nc2nc3ccc(OC)cc3s2)cc1`, for which the Potency was 3.69 µM (active).
Next, `O=c1c2c(nc3cc(-c4ccc(F)cc4)[nH]n13)CCC2`: 1.04 µM (active).
The figure for `COC(=O)C1C(=O)C=C(Nc2ccc(F)cc2)CC1c1ccc(OC)cc1` (stereo not given) is 10.4 µM (active); for `Cc1ccc2c(Cl)c(C(=O)NCCc3ccccc3)sc2c1` it is 6.56 µM (active); for `Cc1cc(OCC(=O)N(C)C2CCCCC2)ccc1Cl` it is 1.65 µM (active).
The figure for `Cc1cn(CCC(=O)Nc2ccccc2N2CCOCC2)c2ccccc12` is 9.27 µM (active); for `CCCS/C(N)=N/N=C/c1cc(C)ccc1O` it is 1.47 µM (active); for `COc1cc(Cl)c(NC(=O)c2cc3ccccn3n2)c(OC)c1` it is 6.56 µM (active).
With `CC(C)Oc1ccc(CNC(=O)c2cc3ccccn3n2)cc1`, the Potency was 6.56 µM (active).
`CCOc1ccc(CNC(=O)c2cc3ccccn3n2)cc1`: the Potency is 7.36 µM (active).
For the compound `CN(C)c1ccc(-n2cc3c(=O)n(C)c(=O)n(C)c3c2)cc1`, the Potency was 11.7 µM (active).
The figure for `COCc1cc(C)nc2sc(C(=O)Nc3nccs3)c(N)c12` is 13.1 µM (active); for `COCc1cc(C)nc2sc(C(=O)Nc3cccc(OC)c3)c(N)c12` it is 2.07 µM (active); for `COCc1cc(C)nc2sc(C(=O)Nc3ccc(OC)cc3)c(N)c12` it is 16.5 µM (active).
On to `Nc1c(-c2nc(-c3ccccc3Cl)no2)nnn1-c1ccccc1F`, for which the Potency was 0.826 µM (active).
For the compound `CCc1ccccc1NC(=O)C(=O)c1cc(C)n(-c2ccccc2F)c1C`, the Potency is 16.5 µM (active).
Consider `CCOC(=O)c1c(C)oc2c1c(CN1CCN(CCO)CC1)c(O)c1ccccc12`, for which the Potency was 10.4 µM (active).
The figure for `CCOC(=O)c1c(C)oc2c1c(CN1CCN(C(=O)OCC)CC1)c(O)c1ccccc12` is 14.7 µM (active).
The figure for `CCOC(=O)c1c(C)oc2c1cc(O)c1ccccc12` is 5.21 µM (active).
Next, `CCOC(=O)c1c(C)oc2c1c1c(c3ccccc32)OCN(CCCC(=O)O)C1`: 10.4 µM (active).
With `c1ccc(Nc2ncnc3c2oc2ccccc23)cc1`, the Potency was 7.36 µM (active).
The figure for `Oc1cccc(Nc2ncnc3c2oc2ccccc23)c1` is 5.21 µM (active); for `COc1ccccc1Nc1ncnc2c1oc1ccccc12` it is 14.7 µM (active).
The figure for `Oc1ccc(Nc2ncnc3c2oc2ccccc23)cc1` is 13.1 µM (active); for `c1ccc2c(c1)oc1c(Nc3ccc4c(c3)OCO4)ncnc12` it is 1.65 µM (active); for `C=C1SC(=Nc2ccccc2Cl)N(C(=O)c2sc3ccccc3c2Cl)C1(C)C` it is 13.1 µM (active).
The figure for `O=C(Nc1ccon1)c1sc2cc(F)ccc2c1Cl` is 1.65 µM (active).
As for `O=C(NC1=NCCS1)c1sc2cc(F)ccc2c1Cl`, the Potency was 0.736 µM (active).
With `CCCc1cc(C(=O)NCCc2ccccc2)no1`, the Potency is 4.14 µM (active).
The figure for `CC(C)c1cc(C(=O)NCCc2ccccc2)no1` is 2.33 µM (active); for `CC(C)Cc1cc(C(=O)NCCc2ccccc2)no1` it is 2.33 µM (active); for `Brc1ccc(C2=NC(Cc3ccccc3)CO2)cc1` (stereo not given) it is 14.7 µM (active).
With `OC(COc1ccc2ccccc2c1Cl)CN1CCOCC1` (stereo not given), the Potency was 10.4 µM (active).
The figure for `Nc1c(C(=O)c2ccccc2)oc2ccc(Br)cc12` is 2.61 µM (active); for `COc1ccc(C(=O)c2oc3ccc(OC)cc3c2N)cc1` it is 7.36 µM (active); for `COc1ccc2oc(C(=O)c3ccccc3)c(N)c2c1` it is 1.17 µM (active).
Next, `Cc1cc(NC(=O)c2cccc(COc3ccc(Br)cc3)c2)no1`: 1.04 µM (active); `CC1CN(C(=O)c2cccc(COc3ccc(Br)cc3)c2)CC(C)O1` (stereo not given): 2.93 µM (active); `COc1ccc(OCc2cccc(C(=O)N3CCCC3)c2)cc1`: 1.47 µM (active).
The figure for `COc1ccc(OCc2cccc(C(=O)Nc3ccc(CN4CCCCC4)cc3)c2)cc1` is 2.07 µM (active); for `CCOc1ccc(N=C(C)C2=C(O)c3ccccc3C2=O)cc1` it is 1.17 µM (active).
Regarding `O=Cc1c(N2CCN(c3ccccc3)CC2)nc2ccccn2c1=O`, the Potency was 16.5 µM (active).
Next, `COc1ccccc1N1CCN(c2nc3ccccn3c(=O)c2C=O)CC1`: 18.5 µM (active); `O=C(/C=C/c1ccc(Cl)cc1Cl)N1CCc2ccccc21`: 0.521 µM (active); `Cc1ccc(/C=C/C(=O)N2CCc3ccccc32)o1`: 2.93 µM (active).
